Laboratory results: PubChem BioAssay (NCI)
About 83,000 compounds went through this panel and 20% of them were active in at least one assay; those are over-represented in the sample as a whole.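 Cells were grown in 96-well plates and exposed to the test compound at a single concentration for 48 hours; results are reported as percent growth, with values below 10 considered active.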 Unmarked numbers belong to inactive results. Active and inactive are the calls of the source.

How the values were obtained:
Experiment in all cases: NCI-60 one-dose screen, 48 h (100 = growth as untreated, 0 = no growth, -100 = all killed)
Settings in all cases: 10 µM unless noted
SR leukemia = system: SR leukemia
RPMI-8226 leukemia = system: RPMI-8226 leukemia
OVCAR-8 ovarian = system: OVCAR-8 ovarian
OVCAR-5 ovarian = system: OVCAR-5 ovarian
OVCAR-4 ovarian = system: OVCAR-4 ovarian
SK-OV-3 ovarian = system: SK-OV-3 ovarian
OVCAR-3 ovarian = system: OVCAR-3 ovarian
HS 578T breast = system: HS 578T breast
NCI/ADR-RES ovarian = system: NCI/ADR-RES ovarian
IGROV1 ovarian = system: IGROV1 ovarian

Structure (SMILES) | growth (SR leukemia) | growth (RPMI-8226 leukemia) | growth (OVCAR-8 ovarian) | growth (OVCAR-5 ovarian) | growth (OVCAR-4 ovarian) | growth (SK-OV-3 ovarian) | growth (OVCAR-3 ovarian) | growth (HS 578T breast) | growth (NCI/ADR-RES ovarian) | growth (IGROV1 ovarian) [%]
O=[N+]([O-])c1cccc(-c2nc3cc4nc5ccccc5[nH]c4cc3n2)c1 | 93.4% | 101% | 98.2% | 111% | 98.3% | 102% | 98.7% | 109% | 101% | 
COc1cc(-c2csc(NC(=O)c3ccc(N4CCOCC4)c(C(F)(F)F)c3)n2)cc(OC)c1OC | 23.3% | 6.74% (active) | 2.22% (active) | 83.9% | 23.1% | 74.5% | 38.3% | 60% | 3.62% (active) | 
C=C1C(=O)O[C@H]2[C@H]1CC/C(COC(=O)NCc1ccc(Cn3c(=O)sn(CCCCC)c3=O)cc1)=C\CC[C@@]1(C)O[C@@H]21 | 3.58% (active) | -22.8% (active) | 58% | 72.5% | 29.5% | 93.6% | -56.1% (active) | 71% | 99.8% | 
CCn1cc(C(=O)NNC(=S)Nc2ccc(C)cc2)c(=O)c2ccc(C)nc21 | 104% | 98.9% | 95.6% | 107% | 102% | 106% | 103% |  | 95.6% | 95.7
CCOC(=O)C#Cc1c(C(=O)OCC)nnn1Cc1ccc([N+](=O)[O-])cc1 | -10.7% (active) | 11.4% | 63.3% | 97.3% | 51.2% | 105% | 7.55% (active) | 91.2% | 96.3% | 
CCCC/C=C/[C@@H]1C[C@H]1CCO | 100% | 99.3% | 100% | 89.1% | 107% | 91.8% | 109% |  | 104% | 100
Oc1c(I)cc(I)cc1CNCCN(Cc1ccccn1)Cc1ccccn1 | -9.62% (active) | -12.3% (active) | -19.7% (active) | -24.3% (active) | -48.5% (active) | -74.7% (active) | -59.7% (active) | -11.3% (active) | -18.4% (active) | 
O=C1Nc2ccccc2/C1=C/c1nc2ccccc2c(=O)[nH]1 | 31% | 85.9% | 93.4% | 125% | 94.5% | 96% | 90.9% |  | 97% | 69.5
C=CCOC(=O)Nc1cccn([C@H](Cc2ccccc2)C(=O)NCCC(C)C)c1=O | 64.6% | 85.9% | 102% | 117% | 92.7% | 103% | 119% | 103% | 93.1% | 
COc1ccc(-c2nc3c(ncc4ccc(=O)[nH]c43)s2)cc1 | 45.5% | 69.2% | 83.9% | 90% | 98.8% | 102% | 85.5% | 88% | 74.6% | 
O=C(Cn1cc(CSc2nc3ccccc3o2)nn1)Nc1ccc(F)cc1F | 109% | 114% | 103% | 110% | 108% | 124% | 119% | 107% | 101% | 
OCCn1cc(-c2nc(-c3c[nH]c4ncccc34)cs2)c2cc(F)ccc21 | 22% | 53.6% | 80.2% | 84.3% | 52.4% | 70.1% | 81% |  | 82.6% | 44.7
COc1ccc(/C=C/C(=O)c2cc3c(N)c(C(=O)Nc4cccc5ccccc45)sc3nc2C)cc1 | 44.1% | 33.4% | 81% | 103% | 88.7% | 87.7% | 22% | 47.6% | 58.8% | 
O=c1scc(-c2ccc(C(F)(F)F)cc2)s1 | 89.9% | 97.7% | 94.7% | 95.6% | 76.8% | 99.3% | 103% |  | 102% | 72.6
COc1cc(NS(=O)(=O)c2ccc(-c3cnc(C4CC4)o3)cc2)ccc1F | 19.6% | 20.2% | 28.6% | 36.7% | 38.6% | 47.4% | -15.4% (active) | 8.89% (active) | 15.3% | 
COC(=O)CC[C@@H]1O[C@@H](c2cccc(C(F)(F)F)c2)[C@@H](O)[C@H]1O | 97.1% | 109% | 110% | 97.1% | 105% | 97.8% | 99.4% |  | 108% | 112
Cc1c2cnccc2c(C)c2c1c1cc(C#N)ccc1n2C | 0.777% (active) | -22.9% (active) | 6.24% (active) | -15% (active) | -39.4% (active) | -3.17% (active) | -7.57% (active) | -18% (active) | -9.81% (active) | 
c1ccc(-c2oc(-c3ccccc3)c(CN3CCCCC3)c2CN2CCCCC2)cc1 | -2.07% (active) | -6.38% (active) | 33% | 50.3% | 11.9% | 52.3% | 23.4% |  | 39.8% | 44.7
Cn1c(=O)c2nc(/C=C/c3ccccc3)c(=O)[nH]c2n(C)c1=S | 111% | 110% | 105% | 110% | 107% | 118% | 116% |  | 106% | 107
CC(C)Cn1cnc2c(=O)[nH]c(N)nc21 | 90.3% | 104% | 97% | 110% | 103% | 78% | 109% | 106% | 105% | 
CCOC(=O)C/C(=N\Nc1cc(=O)[nH]c2ccc(Br)cc12)C(=O)OCC | 40.8% | 83.2% | 98.6% | 99.6% | 96.6% | 105% | 100% | 92% | 93.4% | 
CC(=O)O[C@@H]1C[C@]2(C(C)C)O[C@@]1(C)[C@@H]1CCC(C)=C1[C@@H]2OC(=O)/C=C/c1ccccc1 | 73.6% | 76.6% | 67.5% | 98.1% | 79.1% | 89.3% | 89.7% | 20% | 71.9% | 
CS(=O)(=O)c1ccc(-c2cnn3ccc(-c4cccc(S(=O)(=O)C5CC5)c4)nc23)cc1 | 49.3% | 49.1% | 43.7% | 68.7% | 67.9% | 32.2% | 54.7% | 45.5% | 71.8% | 
COc1ccc(CNc2c3ccccc3nc3ccccc23)cc1 | 6.96% (active) | 15.8% | 27.7% | 46.4% | 40.3% | 53.8% | 48.1% |  | 38.8% | 27.2
COc1cc2c(cc1OC)C(C)N(S(N)(=O)=O)CC2 (stereo not drawn) | 82.3% | 96.4% | 97% | 82.6% | 105% | 103% | 99.2% |  | 96.9% | 97.9
O=C(c1nn(-c2ccccc2)c2c1CC(NCc1ccc(F)cc1)CC2)N1CCCCC1 (stereo not drawn) | 94.6% | 110% | 97% | 103% | 99.2% | 103% | 104% |  | 93.9% | 97.7
COc1ccc(C2CC(c3ccc(Nc4nc(Nc5ccccc5)nc(Nc5ccccc5)n4)cc3)=NN2C(C)=O)cc1 (stereo not drawn) | 88.2% | 73.7% | 83% | 104% | 89.7% | 124% | 91.4% | 102% | 89.7% | 
